Screens: PubChem BioAssay, The Scripps Research Institute Molecular Screening Center
Most compounds without a hit are left out; they make up all but 3.5% or so of the library.
TEAD-YAP inh = TEAD-YAP interaction inhibition. HEK-TIYL cells, TEAD-Gal4/YAP UAS-luciferase luminescence. inhibition, % at 9.12 µM. 1.4% of 640,000 active. AID 1259422; in the data active = inhibition above about 32%;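 note: 0% = median of test compound wells and 100% = reference inhibitor wells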
FBW7 activator = activators of human E3 ligase FBW7; normalized activity (activation), % at 26.1 µM; AlphaScreen FBW7–phospho-cyclin E peptide binding, activator screen; Q969H0; 0.13% of 650,000 active; in the data active = normalized activity above about 1.9%;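 note: purified mutant Fbw7 with reduced substrate affinity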
GPR151 ag = human GPR151 activation | Q8TDV0 | PathHunter beta-arrestin GPR151 cells, luminescence | activation, % at 11.2 µM | 1% of 650,000 active | AID 1508602; in the data active = activation above about 4.9%;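 note: 0% = median of compound wells and 100% = cells with positive control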
Target sequence (Q8TDV0 whole entry, looked up): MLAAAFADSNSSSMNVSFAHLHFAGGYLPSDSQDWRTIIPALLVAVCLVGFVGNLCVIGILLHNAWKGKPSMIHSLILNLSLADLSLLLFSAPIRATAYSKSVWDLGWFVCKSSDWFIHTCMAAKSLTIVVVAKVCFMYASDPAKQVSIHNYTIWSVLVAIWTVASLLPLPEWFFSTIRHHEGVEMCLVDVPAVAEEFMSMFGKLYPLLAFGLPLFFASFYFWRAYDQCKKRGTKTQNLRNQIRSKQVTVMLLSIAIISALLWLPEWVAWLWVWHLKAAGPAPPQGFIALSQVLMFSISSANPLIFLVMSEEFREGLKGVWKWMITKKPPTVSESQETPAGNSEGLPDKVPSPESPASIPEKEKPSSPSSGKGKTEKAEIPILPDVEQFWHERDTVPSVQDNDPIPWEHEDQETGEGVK
MITF primary = blocks human microphthalmia-associated transcription factor; 0.91% of 650,000 active; AlphaScreen MITF homodimerization, bead proximity signal; O75030; inhibition, % at 2.6 µM; AID 1259374; in the data active = inhibition above about 50%;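 note: 0% = vehicle wells with protein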
Numbers without * were called inactive.

Screening O=C(CCCc1ccccc1)Nc1ccnn1C1CCN(C2CCSC2)CC1 (configuration not stated) returned TEAD-YAP inh 11.3, FBW7 activator 0.1, GPR151 ag -0.2 and MITF primary 17.6.
`Cc1nc2ccccc2c(=O)n1/N=C/c1ccc(O)c(O)c1O` gave TEAD-YAP inh 3.3, FBW7 activator -0.2, GPR151 ag -0.3 and MITF primary 57.4*.
For COc1cc(CN2CCN(C(=O)c3cc(OC)c(OC)c(OC)c3)CC2)c([N+](=O)[O-])cc1OC the results were TEAD-YAP inh -3.8, FBW7 activator -0.4, GPR151 ag -1.5 and MITF primary 36.0.
Screening COc1ccc(CC(=O)Nc2ccc(N3CCCCC3=O)c(C)c2)cc1 returned TEAD-YAP inh 8.7, FBW7 activator 0.4, GPR151 ag -0.3 and MITF primary 18.7.
`S=C(Nc1ccc(Cl)cc1)N(Cc1ccccc1)Cc1cccs1` gave TEAD-YAP inh 5.1, FBW7 activator 0.2, GPR151 ag 1.3 and MITF primary 8.4.
For COc1cc(OC)c(OC)cc1/C=C1\C(=O)NC(=S)N(c2cccc(F)c2)C1=O the results were TEAD-YAP inh 5.7, FBW7 activator -0.2, GPR151 ag -1.9 and MITF primary 53.8*.
Screening Oc1ccc2oc(-c3ccccc3)nc2c1 returned TEAD-YAP inh 48.6*, FBW7 activator -0.1, GPR151 ag -2.6 and MITF primary 6.6.
CCOc1cc(C2C(C#N)=C(N)Oc3c2ccc2ccccc32)cc(Br)c1O (configuration not stated) was read as TEAD-YAP inh 64.6*, FBW7 activator 0.0, GPR151 ag 0.2 and MITF primary 0.9.
CCOC(=O)Nc1nnc(CSCCOc2ccc(OC)cc2)s1 was read as TEAD-YAP inh 0.3, FBW7 activator 0.1, GPR151 ag -0.1 and MITF primary -25.6.
Screening CCCNc1nc(N(CC)CC)nc(N2CCOCC2)n1 returned TEAD-YAP inh 1.3, FBW7 activator 0.1, GPR151 ag -1.7 and MITF primary -6.6.
CC1=C(C(=O)NCCc2ccc(S(N)(=O)=O)cc2)C2(CCC(C)CC2)OC1=O (configuration not stated) was read as TEAD-YAP inh -7.2, FBW7 activator 2.0*, GPR151 ag -1.8 and MITF primary 18.8.
Screening COc1cc(/C=C2/C(=O)N(C)c3ccccc32)cc(OC)c1O returned TEAD-YAP inh 40.7*, FBW7 activator 0.1, GPR151 ag 0.2 and MITF primary 19.4.
`Cc1c(C(=O)N2CCN(Cc3ccccc3)CC2)sc2ncn(Cc3ccccc3Cl)c(=O)c12` gave TEAD-YAP inh -3.9, FBW7 activator -0.4, GPR151 ag -1.6 and MITF primary -6.1.
For CC(Nc1ncnc2sccc12)c1ccccc1 (configuration not stated) the results were TEAD-YAP inh 53.0*, FBW7 activator -0.1, GPR151 ag 3.0 and MITF primary -4.0.
O=C(CNC(=S)N(Cc1ccccc1)Cc1cccs1)NCc1ccccc1 was read as TEAD-YAP inh 2.7, FBW7 activator 0.8, GPR151 ag -0.4 and MITF primary 16.0.
For COc1ccc(C2Oc3c(cc(Br)cc3OC)C=C2[N+](=O)[O-])cc1OC (configuration not stated) the results were TEAD-YAP inh 69.5*, FBW7 activator 0.0, GPR151 ag -0.9 and MITF primary 3.6.
O=[N+]([O-])c1ccc(CSc2nnc(Cc3ccccc3)o2)cc1 was read as TEAD-YAP inh 11.0, FBW7 activator 0.0, GPR151 ag 0.3 and MITF primary 14.2.
For Cc1ccccc1CN1CCN(C(=O)c2ccccc2)CC1 the results were TEAD-YAP inh 1.6, FBW7 activator 0.1, GPR151 ag -0.6 and MITF primary 36.8.
Screening CC1=CC2=NC(=O)/C(=C\c3cc(C)n(-c4cc(C)cc(C)c4)c3C)C(=N)N2O1 returned TEAD-YAP inh 55.0*, FBW7 activator 0.0, GPR151 ag 0.7 and MITF primary 4.3.
`CCOC(=O)C1CCN(C(=O)COc2ccc(C(C)(C)C)cc2)CC1` gave TEAD-YAP inh 60.2*, FBW7 activator -0.1, GPR151 ag -0.3 and MITF primary -4.0.
Screening CC(=O)C1=C(c2ccc(Br)cc2)N(C(C)=O)n2cnnc2S1 returned TEAD-YAP inh 16.2, FBW7 activator -0.1, GPR151 ag 1.4 and MITF primary -6.5.
O=C(CN1CCOCC1)Nc1ccc(OCc2ccccc2)cc1 was read as TEAD-YAP inh 32.8*, FBW7 activator 0.0, GPR151 ag 0.3 and MITF primary -5.0.
COc1ccc(/C=N/NC(=O)C(C)Nc2cccc(C)c2)c(OC)c1 (configuration not stated) was read as TEAD-YAP inh 20.0, FBW7 activator -0.1, GPR151 ag 1.3 and MITF primary 17.7.
`Cc1nnnn1/C(=C\c1ccccc1)C(=O)N[C@H](c1nc2ccccc2[nH]1)C(C)C` gave TEAD-YAP inh 48.7*, FBW7 activator -0.1, GPR151 ag 0.0 and MITF primary 5.3.
Cc1ccc(Cl)cc1N1CCN(C(=O)c2ccc(=O)[nH]c2)CC1 was read as TEAD-YAP inh 11.5, FBW7 activator 0.2, GPR151 ag 2.8 and MITF primary 13.1.
